Records with an inconclusive call do not appear. The source made the active and inactive calls. Unless noted, calls come from the whole dose curve; as a rule, active = well fitted curve in the direction sought with a large enough effect in the repeat runs; inconclusive = weak or mixed curves; inactive = no such curve, though single readings can be large; an effect the other way counts as inactive or inconclusive.
Columns and labels:
[1] = qHTS assay to identify small molecule antagonists of the thyroid receptor (TR) signaling pathway - cell viability counter screen (AID 743064); note: nearly all actives have a fitted effect of over 50% in size
How it was run: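 In-well cytotoxicity read by CellTiter-Fluor (30 min, 37 C) following 23.5 h exposure of GH3 cells bearing a TRE-luciferase sensor. Compounds were added alongside 1 nM (final) T3 to drive TR transactivation.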

[2] = qHTS assay to identify small molecule antagonists of the thyroid receptor (TR) signaling pathway (AID 743065); note: series mostly up to about 70 µM; nearly all actives have a fitted effect of over 55% in size
How it was run: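 GH3.TRE-Luc rat pituitary cells carrying two TR response elements driving luciferase were plated for 4 h, given compound plus 1 nM T3 (final), and incubated 23.5 h at 37 C. ONE-Glo luminescence measured reporter inhibition; CellTiter-Fluor fluorescence tracked cytotoxicity.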

[3] = tested on: thyroid hormone receptor (rat, GH3 cells); experiment: qHTS assay to identify small molecule agonists of the thyroid receptor (TR) signaling pathway (AID 743066; calls by dose curve)
[4] = biological target: Estrogen receptor (Homo sapiens) (UniProt P03372); experiment: qHTS assay to identify small molecule antagonists of the estrogen receptor alpha (ER-alpha) signaling pathway (AID 743069; active = well fitted curve in the direction sought with a large enough effect in the signal ratio in the repeat runs, not every such curve was filed as active; the % refers to the signal ratio)
Sequence of Estrogen receptor (Homo sapiens) (P03372 whole entry, looked up): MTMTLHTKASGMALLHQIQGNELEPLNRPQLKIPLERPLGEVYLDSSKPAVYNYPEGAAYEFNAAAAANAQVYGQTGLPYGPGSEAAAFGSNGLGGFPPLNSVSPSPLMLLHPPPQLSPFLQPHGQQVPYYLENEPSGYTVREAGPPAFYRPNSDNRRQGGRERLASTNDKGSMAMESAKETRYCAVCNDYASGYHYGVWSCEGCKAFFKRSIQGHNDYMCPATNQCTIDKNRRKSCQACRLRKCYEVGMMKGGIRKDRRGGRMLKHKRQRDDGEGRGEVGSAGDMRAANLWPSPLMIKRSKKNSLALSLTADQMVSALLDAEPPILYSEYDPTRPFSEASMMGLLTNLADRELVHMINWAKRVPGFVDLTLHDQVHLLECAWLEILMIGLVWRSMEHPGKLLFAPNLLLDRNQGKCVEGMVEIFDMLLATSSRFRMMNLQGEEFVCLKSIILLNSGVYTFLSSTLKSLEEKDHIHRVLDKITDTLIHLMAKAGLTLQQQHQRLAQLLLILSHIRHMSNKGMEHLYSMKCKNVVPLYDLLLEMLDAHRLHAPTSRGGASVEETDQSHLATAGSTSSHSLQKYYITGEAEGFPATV
How it was run: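 Screening used a UAS-driven beta-lactamase reporter integrated into HEK293 cells expressing ER-alpha, stimulated with 17beta-estradiol alongside test compounds over 18 hr at 37C; signal came from LiveBLAzer B/G FRET fluorescence.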

[5] = qHTS assay to identify small molecule antagonists of the estrogen receptor alpha (ER-alpha) signaling pathway - cell viability counter screen (AID 743074; calls by dose curve; note: nearly all actives have a fitted effect of over 45% in size)
[6] = biological target: Estrogen receptor (Homo sapiens) (UniProt P03372); experiment: qHTS assay to identify small molecule agonists of the estrogen receptor alpha (ER-alpha) signaling pathway (AID 743075; calls by dose curve)
[7] = biological target: Estrogen receptor (Homo sapiens) (UniProt P03372); experiment: qHTS assay to identify small molecule agonists of the estrogen receptor alpha (ER-alpha) signaling pathway using the BG1 cell line (AID 743079); note: nearly all actives have a fitted effect of over 20% in size; note: potency is the fitted concentration of half-maximal effect
[8] = qHTS assay to identify small molecule antagonists of the estrogen receptor alpha (ER-alpha) signaling pathway using the BG1 cell line - cell viability counter screen (AID 743081);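 note: compound given together with 17beta-estradiol as the ER stimulus; series mostly up to about 70 µM; nearly all actives have a fitted effect of over 45% in size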
Aromatase (Homo sapiens) = Aromatase (Homo sapiens) (UniProt P11511); experiment: qHTS assay to identify aromatase inhibitors (AID 743083); note: series mostly up to about 70 µM; nearly all actives have a fitted effect of over 55% in size
Sequence of Aromatase (Homo sapiens) (P11511 whole entry, looked up): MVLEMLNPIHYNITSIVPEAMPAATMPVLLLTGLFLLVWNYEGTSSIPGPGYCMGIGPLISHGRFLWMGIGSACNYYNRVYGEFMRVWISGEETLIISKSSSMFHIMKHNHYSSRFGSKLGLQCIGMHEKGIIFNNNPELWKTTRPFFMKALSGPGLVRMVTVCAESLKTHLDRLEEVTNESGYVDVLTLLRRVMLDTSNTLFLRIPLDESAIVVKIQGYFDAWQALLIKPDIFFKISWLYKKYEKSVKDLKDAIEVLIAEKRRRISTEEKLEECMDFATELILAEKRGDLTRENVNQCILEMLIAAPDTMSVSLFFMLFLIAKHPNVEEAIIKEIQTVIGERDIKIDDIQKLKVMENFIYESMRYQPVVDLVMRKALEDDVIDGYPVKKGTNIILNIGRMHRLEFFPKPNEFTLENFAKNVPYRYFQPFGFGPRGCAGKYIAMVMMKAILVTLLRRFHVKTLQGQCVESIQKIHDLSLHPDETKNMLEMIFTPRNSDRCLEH

[9] = qHTS assay to identify aromatase inhibitors - cell viability counter screen (AID 743084);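 note: cells stimulated with testosterone during compound exposure; nearly all actives have a fitted effect of over 55% in size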
[10] = biological target: Aryl hydrocarbon receptor (Homo sapiens) (UniProt P35869); experiment: qHTS assay to identify small molecule that activate the aryl hydrocarbon receptor (AhR) signaling pathway (AID 743085);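 note: HG2L7.5c1 human HepG2 liver cells with stably integrated DRE-driven firefly reporter; series mostly up to about 70 µM; nearly all actives have a fitted effect of over 15% in size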
Sequence of Aryl hydrocarbon receptor (Homo sapiens) (P35869 whole entry, looked up): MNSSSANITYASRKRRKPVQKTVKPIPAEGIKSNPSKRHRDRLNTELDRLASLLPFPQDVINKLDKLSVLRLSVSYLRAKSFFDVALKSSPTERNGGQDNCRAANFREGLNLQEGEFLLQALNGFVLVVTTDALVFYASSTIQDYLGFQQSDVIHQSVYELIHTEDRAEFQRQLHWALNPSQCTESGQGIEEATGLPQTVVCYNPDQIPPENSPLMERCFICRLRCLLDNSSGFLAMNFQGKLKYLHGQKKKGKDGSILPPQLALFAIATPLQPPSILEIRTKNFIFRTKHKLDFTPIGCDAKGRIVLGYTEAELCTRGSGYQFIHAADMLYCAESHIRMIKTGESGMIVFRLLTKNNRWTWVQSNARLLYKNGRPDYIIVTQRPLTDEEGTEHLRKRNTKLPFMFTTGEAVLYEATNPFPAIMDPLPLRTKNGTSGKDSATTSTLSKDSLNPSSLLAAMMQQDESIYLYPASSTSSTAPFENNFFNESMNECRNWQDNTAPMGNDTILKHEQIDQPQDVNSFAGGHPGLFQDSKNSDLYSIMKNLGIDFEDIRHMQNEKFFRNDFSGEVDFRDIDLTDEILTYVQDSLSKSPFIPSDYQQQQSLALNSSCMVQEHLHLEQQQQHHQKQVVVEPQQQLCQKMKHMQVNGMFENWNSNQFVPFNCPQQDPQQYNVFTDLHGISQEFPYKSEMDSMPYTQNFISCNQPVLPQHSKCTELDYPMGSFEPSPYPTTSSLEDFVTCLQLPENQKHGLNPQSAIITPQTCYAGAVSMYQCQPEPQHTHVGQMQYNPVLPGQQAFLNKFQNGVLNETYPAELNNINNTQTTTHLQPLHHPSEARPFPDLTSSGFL
How it was run: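 Luminescence (ONE-Glo) from a dioxin-responsive-element luciferase reporter in HG2L7.5c1 HepG2 cells after 24 hr compound exposure at 37C; viability measured by CellTiter-Fluor fluorescence beforehand.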

[11] = qHTS assay to identify small molecule that activate the aryl hydrocarbon receptor (AhR) signaling pathway - cell viability counter screen (AID 743086);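 note: HepG2 liver cells carrying the AhR DRE luciferase reporter; series mostly up to about 70 µM; nearly all actives have a fitted effect of over 45% in size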
How it was run: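 HepG2-AhR-luc (HG2L7.5c1) cells, 4000/well, were preincubated 5 h at 37C, exposed to compound in qHTS format for 24 hr at 37C, then given CellTiter-Fluor for 30 min; viability was read as fluorescence in the reporter wells.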

[12] = biological target: Peroxisome proliferator-activated receptor gamma (Homo sapiens) (UniProt P37231); experiment: qHTS assay to identify small molecule agonists of the peroxisome proliferator-activated receptor gamma (PPARg) signaling pathway (AID 743094; active = well fitted activation curve with a large enough effect in the signal ratio in the repeat runs, not every such curve was filed as active; the % refers to the signal ratio)
Sequence of Peroxisome proliferator-activated receptor gamma (Homo sapiens) (P37231 whole entry, looked up): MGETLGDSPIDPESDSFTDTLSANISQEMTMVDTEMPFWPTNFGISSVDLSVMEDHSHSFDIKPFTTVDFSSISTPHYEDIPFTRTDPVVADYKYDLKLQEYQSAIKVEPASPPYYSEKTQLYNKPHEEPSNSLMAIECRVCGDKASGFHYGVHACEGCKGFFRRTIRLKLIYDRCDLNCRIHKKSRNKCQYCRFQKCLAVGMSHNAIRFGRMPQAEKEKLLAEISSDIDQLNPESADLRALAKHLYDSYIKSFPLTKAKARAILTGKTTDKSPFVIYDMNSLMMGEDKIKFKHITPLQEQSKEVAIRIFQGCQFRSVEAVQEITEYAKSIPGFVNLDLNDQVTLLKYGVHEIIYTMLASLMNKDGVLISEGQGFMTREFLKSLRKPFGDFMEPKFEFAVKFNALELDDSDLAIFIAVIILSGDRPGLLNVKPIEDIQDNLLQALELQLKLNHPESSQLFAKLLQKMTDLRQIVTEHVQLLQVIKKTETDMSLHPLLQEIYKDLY
How it was run: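 HEK293H PPARg-bla cells, 5 h settle at 37C/5% CO2; compound (DMSO) 17 h, 37C; B/G FRET substrate 1 h RT; fluorescence intensity read-out. qHTS format.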

[13] = biological target: Peroxisome proliferator-activated receptor gamma (Homo sapiens) (UniProt P37231); experiment: qHTS assay to identify small molecule antagonists of the peroxisome proliferator-activated receptor gamma (PPARg) signaling pathway (AID 743191; calls by dose curve; note: series mostly up to about 63 µM; nearly all actives have a fitted effect of over 30% in size)
How it was run: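 GeneBLAzer PPARg UAS-bla HEK293H cells carrying a UAS-driven beta-lactamase reporter were plated at 3000 cells/well, preincubated 5 h at 37C, then given compound for 17 h at 37C; LiveBLAzer B/G FRET substrate was read after 1 h at room temperature.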

[14] = qHTS assay to identify small molecule antagonists of the peroxisome proliferator-activated receptor gamma (PPARg) signaling pathway - cell viability counter screen (AID 743194); note: nearly all actives have a fitted effect of over 55% in size
How it was run: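 PPARg-UAS-bla HEK293H cells were plated, rested 5 h at 37 C, then treated with compounds plus rosiglitazone (50 nM final) for 17 h at 37 C; viability was then read by CellTiter-Glo luminescence after 30 min at room temperature.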

[15] = qHTS assay for small molecule agonists of the antioxidant response element (ARE) signaling pathway (AID 743202; active = well fitted activation curve with a large enough effect in the signal ratio in the repeat runs, not every such curve was filed as active; the % refers to the signal ratio)
How it was run: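 Steps: seed ARE-bla HepG2 cells (2,000/well); incubate 5 h at 37 C; add compounds by pin tool; incubate 16 h at 37 C; add FRET substrate; read fluorescence after 2 h at RT.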

[16] = qHTS assay for small molecule agonists of the antioxidant response element (ARE) signaling pathway - cell viability counter screen (AID 743203; calls by dose curve; note: nearly all actives have a fitted effect of over 55% in size)
How it was run: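 Luminescence read-out (CellTiter-Glo, 30 min at room temperature) measured cell viability in the same wells as the ARE beta-lactamase reporter. HepG2 ARE-bla cells were treated with compounds for 16 hrs at 37C/5% CO2.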

[17] = qHTS assay for small molecule activators of the heat shock response signaling pathway - cell viability counter screen (AID 743209); note: nearly all actives have a fitted effect of over 50% in size
How it was run: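 HSE-bla HeLa; 1500 cells/well; overnight 37 C, 5% CO2; compound 5 h 37 C; LiveBLAzer B/G substrate 2.5 h RT; CellTiter-Glo 30 min RT; luminescence.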

[18] = qHTS assay for small molecule activators of the heat shock response signaling pathway (AID 743210; active = well fitted activation curve with a large enough effect in the signal ratio in the repeat runs, with a control signal flat, not every such curve was filed as active; the % refers to the signal ratio;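 note: HeLa cells with beta-lactamase reporter driven by heat shock elements; series mostly up to about 63 µM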)
How it was run: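 Activation of heat shock element-controlled beta-lactamase expression is measured in HeLa cells by LiveBLAzer FRET fluorescence, with compound exposure lasting 5 h at 37 C and substrate loading 2.5 h at room temperature.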

[19] = qHTS assay to identify small molecule antagonists of the estrogen receptor alpha (ER-alpha) signaling pathway using the BG1 cell line (AID 743080; calls by dose curve;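 note: BG1 cells stimulated with 17beta-estradiol alongside compound; series mostly up to about 70 µM; nearly all actives have a fitted effect of over 25% in size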)
How it was run: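 Quantitative HTS on the Tox21 10K library: BG1 cells with endogenous ER-alpha and ERE-luciferase reporter, 17beta-estradiol stimulation, 21.5 h compound exposure, luminescence endpoint with parallel fluorescence cytotoxicity counter-read.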

Measured: Potency

Cc1scc2c1N(C(=O)CN1CCN(C)CC1)c1ccccc1NC2=O
inactive: [1] | [2] | [3] | [4] | [5] | [6] | [7] | [8] | Aromatase (Homo sapiens) | [9] | [10] | [11] | [12] | [13] | [14] | [15] | [16] | [17] | [18]

COc1ccc(Cc2cnc(N)nc2N)cc1OC
inactive: [1] | [2] | [3] | [4] | [5] | [6] | [7] | [8] | Aromatase (Homo sapiens) | [9] | [10] | [11] | [12] | [14] | [15] | [16] | [17] | [18]

O=C(Oc1ccccc1)c1ccccc1O
inactive: [1] | [2] | [3] | [4] | [5] | [6] | [7] | [19] | [8] | Aromatase (Homo sapiens) | [9] | [10] | [11] | [12] | [14] | [15] | [17] | [18]

CCCNC(C)C(=O)Nc1ccccc1C (centres undefined)
inactive: [1] | [2] | [3] | [4] | [5] | [6] | [7] | [19] | [8] | Aromatase (Homo sapiens) | [9] | [10] | [11] | [12] | [14] | [15] | [16] | [17] | [18]

O=C1NCC2(CCN(CCc3ccccc3)CC2)O1
inactive: [1] | [2] | [3] | [4] | [5] | [6] | [8] | Aromatase (Homo sapiens) | [9] | [10] | [11] | [12] | [14] | [15] | [16] | [17] | [18]
active: [7] 29.8 µM

CCOc1ccccc1C(N)=O
inactive: [1] | [2] | [3] | [4] | [5] | [6] | [7] | [8] | Aromatase (Homo sapiens) | [9] | [10] | [11] | [12] | [14] | [15] | [17] | [18]
